This passage reports GFP+ MAC1+ double positive, normalized GFP-positive differentiation and outcome results from PubChem BioAssay AID624256 (NMMLSC, 2012).

About 3,700 (1%) of roughly 360,000 compounds were called active. About 2% were inconclusive and are not listed.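 How the source made its calls: active means normalized GFP-positive differentiation at or above the plate's own cutoff, the solvent-only control mean plus 3 SD; inconclusive means no clear call, values can overlap the other calls; inactive means the rest.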 This excerpt belongs to a sample that is enriched for actives.

The assay can be described thus: HoxA9-arrested leukemia cell differentiation promoters – flow cytometry, MLPCN library, primary screen (AID 624256).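 On GFP+ MAC1+ double positive: cells exposed to compound for four days before flow analysis.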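 On normalized GFP-positive differentiation: cells exposed to compound for four days before flow analysis; 0% = DMSO wells and 100% = fulvestrant positive control at 5 µM.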 The settings on record: ER-HoxA9 myeloid progenitors, lysozyme-GFP differentiation, at 10 µM; GFP+ MAC1+ double positive: measured here: differentiation confirmed by MAC1 staining, stronger effect = higher value; normalized GFP-positive differentiation: stronger effect = higher value. (In general: In flow cytometry, cells or beads pass a laser one at a time.)
Turning to `COc1cccc(-c2nn(-c3ccccc3)cc2/C=C(\C#N)C(=O)NCCCn2ccnc2)c1`, the GFP+ MAC1+ double positive is 0.5% and the normalized GFP-positive differentiation was 58.2% (active).
In the case of `N#Cc1ccc(C(C(=O)NCc2ccccc2)n2c(=O)c(-c3ccco3)nc3ccccc32)cc1` (configuration not stated), the GFP+ MAC1+ double positive turned out to be 2.4% and the compound was classed as inactive.
As to `COc1ccc([C@H]2CC(=O)C[C@@H](CCn3cc(CC4CCCC4)nn3)O2)cc1`, the GFP+ MAC1+ double positive stood at 0.4% and the call was inactive.
Consider `CC(C)C[C@@H](COCc1ccc(Cl)cc1)N1CCN(C(=O)c2ccc(Cl)cc2Cl)CCC1=O`, for which the GFP+ MAC1+ double positive was 0.8% and the compound was classed as inactive.
In the same order, the values of `CC(C)C[C@@H]1Cc2[nH][nH]c(=O)c2[C@H](CCc2ccccc2)O1` are 0.9% and “inactive”.
In the same order, the values of `CCOC(=O)c1cc2cc(OC)ccc2n1C1CCN(C)CC1` are 0.3% and “inactive”.
Take `O=C(NNC(=S)NCc1ccco1)C(c1ccccc1)c1ccccc1`: the GFP+ MAC1+ double positive stood at 5.5% and the normalized GFP-positive differentiation is 175% (active).
On to `O=C(Cc1csc(Nc2nc(=S)[nH]c3ccccc23)n1)NCCCN1CCN(c2cccc(Cl)c2)CC1`, for which the GFP+ MAC1+ double positive is 1% and the result was inactive.
For the compound `CCCCn1nnnc1C(c1cc2ccccc2o1)N(C)Cc1ccc(Cl)c(Cl)c1` (configuration not stated), the GFP+ MAC1+ double positive turned out to be 0.9% and the result was inactive.
As to `CCOC(=O)C1=CC[C@@H](c2ccccc2)N(S(=O)(=O)c2ccc(C)cc2)[C@H]1c1ccc(CC)cc1`, the GFP+ MAC1+ double positive came to 0.9% and the call was inactive.
For `CN[C@H]1C[C@H]2c3cc(Oc4ccccc4C)ccc3CCN2C(=O)[C@H]1[C@H](C)O`, the GFP+ MAC1+ double positive was found to be 0.2% and the call was inactive.
`CCCN(CCC)c1nc2c(C)cccn2c(=O)c1/C=C1/SC(=S)N(Cc2ccco2)C1=O`: the GFP+ MAC1+ double positive amounted to 9.4% and the normalized GFP-positive differentiation is 389% (active).
Take `O=C(N/N=C/c1ccccc1O)/C(=C/c1ccccc1)CCO`: the GFP+ MAC1+ double positive was determined as 4.1% and the normalized GFP-positive differentiation was 31.5% (active).
For the compound `CN(Cc1ccccn1)Cc1nc(-c2ccc(Cl)cc2)no1`, the GFP+ MAC1+ double positive turned out to be 0.5% and the normalized GFP-positive differentiation was 34.3% (active).
On to `COc1ccccc1CNC(=O)C1CCN(c2nc3ccccc3o2)CC1`, for which the GFP+ MAC1+ double positive is 4.6% and the normalized GFP-positive differentiation was 9.06% (active).
For `CCc1nc2c(OCCOc3ccccc3)cccn2c1N(C)C(=O)c1cccs1`, the GFP+ MAC1+ double positive stood at 0.5% and the call was inactive.
In the same order, the values of `COc1ccc(NC(=O)Cn2nnc(C(=O)NCCc3ccc(OC)c(OC)c3)c2N)cc1` are 1% and “inactive”.
With `COc1ccc(S(=O)(=O)N2CCOCC2)cc1C(=O)Nc1nc2ccccc2s1`, the GFP+ MAC1+ double positive was 27.7% and the normalized GFP-positive differentiation is 33.1% (active).
`COC(=O)C[C@@H]1C=C[C@@H](NS(=O)(=O)c2cccc(OC)c2)[C@@H](CO)O1`: the GFP+ MAC1+ double positive amounted to 1.6% and the call was inactive.
Consider `COc1ccc(C2CC(c3cccc(OC)c3)=NN2c2ccc(S(N)(=O)=O)cc2)cc1` (configuration not stated), for which the GFP+ MAC1+ double positive came out at 8.9% and the normalized GFP-positive differentiation was 14.9% (active).
As to `Nc1nc2c(ncn2[C@@H]2O[C@H](CNS(=O)(=O)N3CCc4ccccc4C3)[C@@H](O)[C@H]2O)c(=O)[nH]1`, the GFP+ MAC1+ double positive came out at 0.7% and the compound was classed as inactive.
In the same order, the values of `Cc1ccc(C(=O)Cn2cccn2)cc1` are 0.3% and “inactive”.
For the compound `CCc1nc2ccc(C(=O)Nc3cccc(OC)c3)cn2c1N(CCC(C)C)CCN(C)C`, the GFP+ MAC1+ double positive was found to be 1.2% and the result was inactive.
In the same order, the values of `COCCn1c(=S)[nH]c2cc(C(=O)NCCc3ccc(OC)c(OC)c3)ccc2c1=O` are 2.7% and “inactive”.
With `O=C(Nc1cccc(C(F)(F)F)c1)c1ccc(N2CCNCC2)c([N+](=O)[O-])c1`, the GFP+ MAC1+ double positive was determined as 0.4% and the call was inactive.
In the same order, the values of `CN(C)N1C(N)=C(C#N)C(c2ccc(Br)cc2)C2=C1CCCC2=O` (configuration not stated) are 0.4% and “inactive”.
For the compound `Cc1cccnc1C(NC(=O)C1CCN(Cc2ccc(Cl)c(Cl)c2)CC1)c1ccc(Cl)cc1` (configuration not stated), the GFP+ MAC1+ double positive came out at 0.8% and the compound was classed as inactive.
In the same order, the values of `Cc1ccc(S(=O)(=O)NCC(C)NS(C)(=O)=O)cc1` (configuration not stated) are 2% and “inactive”.
For `CCOc1ccc(/C=C(/C#N)c2nnc(N3CCOCC3)n2-c2ccccc2)cc1OC`, the GFP+ MAC1+ double positive came to 0.8% and the compound was classed as inactive.
For `COc1cc(C=C(OC(C)=O)c2ccc3c(c2)OCO3)cc(OC)c1OC`, the GFP+ MAC1+ double positive was 0.8% and the compound was classed as inactive.
In the same order, the values of `C=CCn1c2c(c3ccccc31)CCC2` are 1.4% and “inactive”.
Turning to `O=C(CN1CCN(C(=O)c2ccco2)CC1)Nc1ccc(Cl)c(C(F)(F)F)c1`, the GFP+ MAC1+ double positive amounted to 0.9% and the call was inactive.
In the same order, the values of `COC(=O)c1ccc(-c2noc(CN(Cc3ccccn3)CC3CCCO3)n2)cc1` (configuration not stated) are 0.3% and “inactive”.
In the case of `CC(=O)Nc1cc(-c2ccccc2N(C)C)cn2c(-c3ccc(F)c(Cl)c3)cnc12`, the GFP+ MAC1+ double positive was 1% and the outcome was inactive.
For `CCN1C[C@@H]2[C@@H]3C(=O)N(C)C(=O)[C@@H]3[C@](C)(C1=O)N2C(=O)c1ccccc1`, the GFP+ MAC1+ double positive amounted to 10.9% and the normalized GFP-positive differentiation is 43.5% (active).
With `COc1ccccc1CNC(=O)C1CCN(C(=O)[C@@H]2Cc3ccccc3CN2)CC1`, the GFP+ MAC1+ double positive amounted to 4.9% and the call was inactive.
`O=C(Nc1cccc(-n2cnnn2)c1)c1cccnc1`: the GFP+ MAC1+ double positive was 2% and the result was inactive.
Take `OC(c1ccccc1)(c1ccccc1)C1CCN(CCCOc2ccccc2)CC1`: the GFP+ MAC1+ double positive amounted to 0.9% and the call was inactive.
Take `CC(NC(=O)c1cccc(S(=O)(=O)N2CCc3ccccc3C2)c1)c1ccco1` (configuration not stated): the GFP+ MAC1+ double positive stood at 0.3% and the compound was classed as inactive.
On to `COC(=O)C1(C(=O)OC)C[C@H](c2ccccc2)N(Cc2ccccc2OC)[C@@H]1c1ccccc1`, for which the GFP+ MAC1+ double positive came out at 1.5% and the call was inactive.
Take `OC(c1ccc(Cl)c(F)c1)c1ncc(-c2ccccc2Cl)[nH]1` (configuration not stated): the GFP+ MAC1+ double positive worked out at 1.3% and the compound was called inactive.
